The target in assay [1] is T1, ETS1 (UniProt P14921).
T1 sequence: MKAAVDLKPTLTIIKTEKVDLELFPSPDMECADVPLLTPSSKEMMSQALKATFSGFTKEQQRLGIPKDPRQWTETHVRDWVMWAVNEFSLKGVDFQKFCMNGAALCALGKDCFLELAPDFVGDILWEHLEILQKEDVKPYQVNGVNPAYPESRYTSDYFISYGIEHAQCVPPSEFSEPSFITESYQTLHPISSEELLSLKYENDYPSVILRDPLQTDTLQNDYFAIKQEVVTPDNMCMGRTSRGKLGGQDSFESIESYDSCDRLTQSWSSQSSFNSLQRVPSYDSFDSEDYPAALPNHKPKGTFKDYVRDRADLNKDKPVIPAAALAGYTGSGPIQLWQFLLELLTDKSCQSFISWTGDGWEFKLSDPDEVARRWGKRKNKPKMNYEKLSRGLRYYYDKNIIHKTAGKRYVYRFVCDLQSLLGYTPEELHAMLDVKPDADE
Briefly: ETS1 binding intensity (PBM fluorescence), ETS1 alone (arbitrary fluorescence units); higher = stronger binding. The conditions noted are these: ETS1 concentration 1 nM; RUNX1 concentration 0 nM.

Assay [2] has as its target RUNX1 (UniProt Q01196). The experiment in a line: RUNX1 binding intensity (PBM fluorescence), RUNX1 alone (arbitrary fluorescence units); higher = stronger binding. Particulars: RUNX1 concentration 2 nM; ETS1 concentration 0 nM. On the procedure:
(§1)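 Cooperative gcPBM on 36-bp genomic probes with neighbouring ETS1 and RUNX1 sites. Recombinant human RUNX1 (2 nM) was incubated alone or with ETS1 (25 nM) and detected with anti-RUNX1 antibody plus Alexa488 secondary. Values are medians over 4 replicate spots; the RUNX1+ETS1 data were normalised to the RUNX1-only data. The probes sit in constant array flanks that are not printed.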

The target of assay [3] is T1, ETS1. Briefly: ETS1 binding intensity (PBM fluorescence) in presence of RUNX1, normalised to ETS1-only experiment (arbitrary fluorescence units); higher = stronger binding. The conditions noted are these: ETS1 concentration 1 nM; RUNX1 concentration 25 nM.
The target in assay [4] is RUNX1 (UniProt Q01196). The experiment in a line: RUNX1 binding intensity (PBM fluorescence) in presence of ETS1, normalised to RUNX1-only experiment (arbitrary fluorescence units); higher = stronger binding. Particulars: RUNX1 concentration 2 nM; ETS1 concentration 25 nM. On the procedure: as §1
Chain of RUNX1 (Q01196 whole entry): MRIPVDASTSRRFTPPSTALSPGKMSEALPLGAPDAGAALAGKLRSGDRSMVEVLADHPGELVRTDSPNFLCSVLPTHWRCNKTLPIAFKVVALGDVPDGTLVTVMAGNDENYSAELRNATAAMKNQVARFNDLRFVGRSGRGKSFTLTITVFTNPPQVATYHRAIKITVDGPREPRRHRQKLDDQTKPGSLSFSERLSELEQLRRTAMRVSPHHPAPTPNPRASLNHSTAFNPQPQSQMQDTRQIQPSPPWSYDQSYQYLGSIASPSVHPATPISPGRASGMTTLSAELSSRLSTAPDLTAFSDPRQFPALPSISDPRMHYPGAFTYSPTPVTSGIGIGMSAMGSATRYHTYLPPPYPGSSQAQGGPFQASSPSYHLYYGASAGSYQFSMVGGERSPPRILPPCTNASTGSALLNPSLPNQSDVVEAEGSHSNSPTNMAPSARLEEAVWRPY
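Wherever RUNX1 binding intensity (PBM fluorescence) in presence of ETS1, normalised to RUNX1-only experiment is given: Full-length recombinant human ETS1 or RUNX1 bound to double-stranded 36-bp genomic probes on microarrays, detected by protein-specific primary antibody and Alexa488 secondary, spot fluorescence as median of four replicate spots.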
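Wherever RUNX1 binding intensity (PBM fluorescence), RUNX1 alone is given: Full-length recombinant human RUNX1 bound to double-stranded 36-bp genomic probes on a high-density microarray, scored as Alexa488 fluorescence per spot via anti-RUNX1 antibody, median of four replicate spots.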

In the case of CGGGGACCACTGTCAGGATGTGGTCACTGGAGTCAC, the ETS1 binding intensity with ETS1 [1] was found to be 907; with ETS1 [3], 8350. Besides, the RUNX1 binding intensity was found to be 707 in the assay with RUNX1 [2] and 1420 in the assay with RUNX1 [4].

For AGCGCCACACTTCCGCTTTGCGGCAGTGTGCGCCCC, the ETS1 binding intensity with ETS1 [1] came to 3490; with ETS1 [3], 3280. Moreover, the RUNX1 binding intensity with RUNX1 [2] stood at 730; with RUNX1 [4], 1890.

GGTGGCCGCCGGAAGTGTGACCGCGGGAGGGGAGTG: the ETS1 binding intensity in the assay with ETS1 [1] came out at 7650; in the assay with ETS1 [3] it was 25500. The RUNX1 binding intensity was 743 with RUNX1 [2] and 2690 with RUNX1 [4].

Turning to TGCACGGTAAGCAGGAAGCTGCGGCCGAGCTGAGTC, the ETS1 binding intensity worked out at 2020 with ETS1 [1] and 3120 in the assay with ETS1 [3]. The results for the RUNX1 binding intensity with RUNX1 [2] and with RUNX1 [4] were 687 and 1030, respectively.

Regarding GAGCCGGAAGTGAAGGAGGGCTTGTGGGAGATGGAG, the ETS1 binding intensity with ETS1 [1] amounted to 2710; in the assay with ETS1 [3], 3090. The RUNX1 binding intensity in the assay with RUNX1 [2] was found to be 713; in the assay with RUNX1 [4] it was 1210.

As for TCCCTAAGTCACATCCTGTGGGCAAAGGCCCTAGCA, the ETS1 binding intensity with ETS1 [1] is 880; with ETS1 [3], 935. In addition, the RUNX1 binding intensity in the assay with RUNX1 [2] was determined as 769; in the assay with RUNX1 [4], 1570.

Turning to CGGTTCCGGCGCCTGAAGTTTTAGCTGCGGTGGCGG, the ETS1 binding intensity with ETS1 [1] amounted to 347; with ETS1 [3], 676. In addition, the RUNX1 binding intensity is 794 in the assay with RUNX1 [2] and 1720 with RUNX1 [4].

Take CTGAGCCGGGACCGGAAGCCGCACCGCCCCCCGCGC: the ETS1 binding intensity with ETS1 [1] was determined as 18400; with ETS1 [3], 21700. Besides, the results for the RUNX1 binding intensity with RUNX1 [2] and with RUNX1 [4] were 828 and 1770, respectively.

Turning to AGTCTCGTTTCCTGTGCGCTGTGGCCACCTGGCAGC, the ETS1 binding intensity in the assay with ETS1 [1] came to 1110; in the assay with ETS1 [3], 1050. The figures for the RUNX1 binding intensity with RUNX1 [2] and with RUNX1 [4] were 716 and 1790, respectively.

Turning to GGGACGGGGAGGGCAGGATGTGGTCGCTCTTCCCTC, the ETS1 binding intensity in the assay with ETS1 [1] is 3320; with ETS1 [3], 9330. The RUNX1 binding intensity with RUNX1 [2] is 822; with RUNX1 [4] it was 1750.

As to GCACTACATTTCCCAGCTTTCCTCGCGGTAAAGAGA, the ETS1 binding intensity worked out at 456 with ETS1 [1] and 429 with ETS1 [3]. For the same sequence, the RUNX1 binding intensity with RUNX1 [2] and with RUNX1 [4] was 1270 throughout.

GCCCGGAAGCGCGACGCTGGAGCTGCGGGGTTACCA: the ETS1 binding intensity with ETS1 [1] is 773; with ETS1 [3], 887. For the same sequence, the RUNX1 binding intensity with RUNX1 [2] is 662; in the assay with RUNX1 [4] it was 882.

Turning to AAAATTAAAGCAGGAAGTAATCAACCACATCAAATG, the ETS1 binding intensity with ETS1 [1] was determined as 3130; in the assay with ETS1 [3] it was 9610. Besides, the figures for the RUNX1 binding intensity with RUNX1 [2] and in the assay with RUNX1 [4] were 761 and 1610, respectively.

For the sequence GCCACTTCCTGGAAAACAGTAATTACCACACGTCTC, the ETS1 binding intensity was found to be 464 with ETS1 [1] and 546 with ETS1 [3]. In addition, the RUNX1 binding intensity in the assay with RUNX1 [2] amounted to 1100; with RUNX1 [4] it was 2160.

For the sequence ATTAGAGGTAGAGGAAATACCACATGCAAAGGTTTG, the results for the ETS1 binding intensity in the assay with ETS1 [1] and with ETS1 [3] were 793 and 1090, respectively. In addition, the figures for the RUNX1 binding intensity with RUNX1 [2] and with RUNX1 [4] were 785 and 863, respectively.

On to CTACGACTTCCGTGATGCCTTGCGGTTGCTGTAGCC, for which the ETS1 binding intensity with ETS1 [1] worked out at 524; with ETS1 [3] it was 1380. Also, the values for the RUNX1 binding intensity in the assay with RUNX1 [2] and in the assay with RUNX1 [4] were 2700 and 8450, respectively.

On to TCCGGAAATAGATAATATCTAGTTAAACCTCAAAAT, for which the ETS1 binding intensity with ETS1 [1] came to 1540; in the assay with ETS1 [3], 2850. Also, the RUNX1 binding intensity with RUNX1 [2] was determined as 786; in the assay with RUNX1 [4], 965.

In the case of TCAGGGGAGCGAGCAGGAAGTGGTAAGATTTGATAG, the ETS1 binding intensity with ETS1 [1] is 3680; with ETS1 [3], 7210. Also, the figures for the RUNX1 binding intensity with RUNX1 [2] and with RUNX1 [4] were 696 and 1230, respectively.

For TGTCCGCACCCCACTTCCGCCCCGCAGAGGGCAACG, the ETS1 binding intensity was 2960 with ETS1 [1] and 3480 with ETS1 [3]. For the same sequence, the RUNX1 binding intensity stood at 890 with RUNX1 [2] and 3130 with RUNX1 [4].

For GTAAGTAGGCCAGGAAGTGGTCACTGCAGCATGTGA, the ETS1 binding intensity with ETS1 [1] amounted to 3740; with ETS1 [3], 4960. Further, the RUNX1 binding intensity was 722 with RUNX1 [2] and 1440 in the assay with RUNX1 [4].

For the origin of these results see the supplement of paper PMC10681739.
